Consider 31 molecules from PubChem BioAssay (NCATS).

Assay [1] concerns Zika virus NS2B-NS3 protease (unlinked complex). The assay can be described thus: Primary screen GU Rhodamine qHTS for Zika virus inhibitors: Unlinked NS2B-NS3 protease assay (AID 1347159). Note: nearly all actives have a fitted effect of over 60% in size. Note: potency is the fitted concentration of half-maximal effect. The method in brief: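 Noncovalent NS2B hydrophilic domain–NS3 protease domain complex (25 nM) preincubated 15 min at room temperature with compounds (up to 114 microM) in 10 mM Tris-HCl pH 8.0, 0.01% Tween 20; 1.5 microM Rhodamine110 substrate added, fluorescence change over 15 min fitted to Hill equation.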
On the technique in general: qHTS replaces the single test concentration by a dilution series.

Assay [2] deals with Zika virus NS2B-NS3 protease (linked construct). Briefly: Primary screen NINDS Rhodamine qHTS for Zika virus inhibitors (AID 1347160). Note: nearly all actives have a fitted effect of over 55% in size. Note: potency is the fitted concentration of half-maximal effect. The method in brief:
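Purified linked NS2B-NS3 protease (NS2B hydrophilic domain joined to NS3 protease by flexible linker), 25 nM in 10 mM Tris-HCl pH 8.0, 0.01% Tween 20. Compounds titrated, 15 min preincubation at room temperature; 1.5 microM Rhodamine110 substrate, FITC fluorescence change over 15 min.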

Assay [3] is described as follows: Confirmatory screen NINDS Rhodamine qHTS for Zika virus inhibitors (AID 1347161). Note: potency is the fitted concentration of half-maximal effect; nearly all actives have a fitted effect of over 60% in size. To be noted: purified enzyme assay, Rhodamine110 substrate fluorescence, 15 min. The method in brief: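 Percent inhibition, normalized to uninhibited and enzyme-free controls, is fitted to a 4-parameter Hill equation. Fluorescence change comes from a 15-min cleavage of 1.5 microM bis-peptide Rhodamine110 substrate by 25 nM linked NS2B-NS3 at room temperature.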

A short description of assay [4]: Tertiary RLuc qRT-PCR qHTS assay for Zika virus inhibitors (AID 1347169). Note: nearly all actives have a fitted effect of over 55% in size. Note: potency is the fitted concentration of half-maximal effect. In a few lines: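 Inhibition of ZIKV-RLuc replication in Vero cells, read as Renilla luminescence 1-1.5 hrs after live-cell substrate addition, following 48-72 hrs infection at MOI 1-2 in presence of compound.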
Assay [5] is described as follows: OV-KATE Cancer Cell Toxicity qHTS against the NCATS CANVASS Library (AID 1347345). The source says: Natural products and their derivatives continue to be wellsprings of nascent therapeutic potential. However, many laboratories have limited resources for biological evaluation, leaving their previously isolated or synthesized compounds largely or completely untested. To address this issue, the Canvass library of natural products was assembled (https://tripod.nih.gov/canvass), in collaboration with academic and industry researchers, for quantitative high-throughput screening (qHTS) across a diverse set of cell-based and biochemical assays. The pure (>85% purity by liquid chromatography/mass spectrometry [LC/MS]) Canvass library of 346 natural products were submitted by 45 academic laboratories and companies around the world. […] The library was formatted into 1536-well plates and evaluated in 50 qHTS (in an 11-pnt concentration series) bioassays with broad scope of disease-relevant mechanisms. The resulting data set from 50 different assays was then systematically analyzed to identify overall trends and specific natural products with interesting biological activities. […]
Cancer Cell Toxicity protocol for cell lines COV-362, OV-KATE, OV-SAHO, UWB1.289, UWB1.289-WTBRCA1, HEK-293, HPAF-II, Panc-1005, SW1088, or U-118MG. […] Luminescence signal was acquired via the ViewLux plate reader (PerkinElmer) using a clear filter, 2 second exposure and 2x binning settings.

Assay [6] can be described thus: HepG2 cells viability qHTS for Zika virus inhibitors (AID 1347168). The method in brief: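 Counter-screen for cytotoxicity of hits from NS2B-NS3 protease qHTS. Overnight-attached cells (2.5 x 10^5 cells/mL, DMEM/4% FBS) were dosed in titration, incubated 24 to 48 hours, then assayed by CellTiter Glo.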

SMILES strings stand for the structures. Inconclusive results are not listed. Where a call stands in place of a potency, no number is given. Activity calls are given as the source filed them. Calls come from the whole dose curve; as a rule, active = well fitted curve in the direction sought with a large enough effect; inconclusive = small, poorly fitted or top-dose-only effect, or another doubt; inactive = no such curve, though single readings can be large; an effect the other way counts as inactive or inconclusive. *1 amine or outer side, *2 acyl side, *3 side chain or, on linkers, in order; H or OH if unused. Where a SMILES comes first, the peptide text is derived from it. Bridges are numbered along the chain shown (N, C = ends). Roman numbers before positions name the chains, in order. [ ]: non-standard residue; d: D form. ξ: configuration not given here. Actinocin(9to1) = Cc1c2oc3c(C)ccc(C(=O)[*:1])c3nc-2c(C(=O)[*:2])c(N)c1=O; ξNMeV = CNC(C(=O)O)C(C)C; ξV = CC(C)C(N)C(=O)O; Sar = CNCC(=O)O

In the case of `COC(=O)C1=CO[C@@H](O[C@@H]2O[C@H](CO)[C@@H](O)[C@H](O)[C@H]2O)[C@@H]2[C@@](C)(O)[C@@H](O)C[C@]12O`, the Potency result in assay [1] and in assay [2] was “inactive” throughout.
In the case of `Cc1cc(O)c(C(C)C)cc1O[C@@H]1O[C@H](CO)[C@@H](O)[C@H](O)[C@H]1O`, the Potency entry in assay [1] and in assay [2] was “inactive” in each case.
For `CC1(C)CCCC2(C)C3=C(C(=O)OC3O)C(O)CC12` (stereo not drawn), the Potency result in assay [1] and in assay [2] was “inactive” throughout.
In the case of `CC(=O)OC[C@@]12[C@H](O)C[C@]3(C)C(=CCC4[C@@]5(C)CC[C@H](O[C@@H]6O[C@H](C(=O)O)[C@@H](O[C@@H]7O[C@H](CO)[C@@H](O)[C@H](O)[C@H]7O)[C@H](O)[C@H]6O[C@@H]6O[C@H](CO)[C@@H](O)[C@H](O)[C@H]6O)[C@](C)(CO)C5CC[C@]43C)[C@@H]1CC(C)(C)[C@@H](OC(C)=O)[C@@H]2O` (stereo partly drawn), the Potency result in assay [1] and in assay [2] was “inactive” in each case.
As to `O=C(O[C@H]1[C@@H]2C=CO[C@@H](O[C@@H]3O[C@H](CO)[C@@H](O)[C@H](O)[C@H]3O)[C@@H]2[C@@]2(CO)O[C@@H]12)c1ccc(O)c(O)c1`, the Potency entry in assay [1] and in assay [2] was “inactive” in each case.
Turning to `OC[C@H]1O[C@@H](Oc2ccc3c(c2)OC[C@H]2c4cc5c(cc4O[C@@H]32)OCO5)[C@H](O)[C@@H](O)[C@@H]1O`, the Potency entry in assay [1] and in assay [2] was “inactive” each time.
As to `C[C@@H]1O[C@@H](O[C@H]2[C@H](OC(=O)C34CCC(C)(C)CC3C3=CCC5C6(C)CC(O)C(O[C@@H]7O[C@H](CO)[C@@H](O)[C@H](O)[C@H]7O)C(C)(C(=O)O)C6CCC5(C)C3(CO)CC4)O[C@H](C)[C@H](O)[C@@H]2O)[C@H](O)[C@H](O)[C@H]1O[C@@H]1OC[C@@H](O)[C@H](O)[C@H]1O` (stereo partly drawn), the Potency result in assay [1] and in assay [2] was “inactive” throughout.
In the case of `CC(C)=CCC[C@](C)(O[C@@H]1O[C@H](CO[C@@H]2OC[C@@H](O)[C@H](O)[C@H]2O)[C@@H](O)[C@H](O)[C@H]1O)[C@H]1CC[C@]2(C)[C@@H]1[C@H](O)C[C@@H]1[C@@]3(C)CC[C@H](O[C@@H]4O[C@H](CO)[C@@H](O)[C@H](O)[C@H]4O[C@@H]4O[C@H](CO)[C@@H](O)[C@H](O)[C@H]4O)C(C)(C)[C@@H]3CC[C@]12C`, the Potency result in assay [1] and in assay [2] was “inactive” each time.
Consider `CC1(CO)CC2C(O)C(=O)C3(CO)CC3(C)C2C1` (stereo not drawn), for which the Potency entry in assay [1] and in assay [2] was “inactive” each time.
For `CC1(C)OC(=O)C(OCC2CC2)=C1c1ccc(S(C)(=O)=O)cc1`, the Potency entry in assay [1] and in assay [2] was “inactive” throughout.
As for `C=C1[C@H]2CC[C@]3(O)[C@@](CC[C@@H]4[C@](C)(C(=O)O)CCC[C@]43C)(C2)[C@H]1OC(=O)/C(C)=C\C`, the Potency entry in assay [1] and in assay [2] was “inactive” throughout.
As for `CC1CCC2(C)C(CC(O)C(O)C23CO3)C1(C)CCC1=CC(=O)OC1O` (stereo not drawn), the Potency entry in assay [1] and in assay [2] was “inactive” in each case.
Consider `Cc1cn2c(N)c(Cl)cc(C(=O)NCC3CCN(CC(C)C)CC3)c2n1`, for which the Potency entry in assay [1] and in assay [2] was “inactive” throughout.
As for `CNC(=O)Nc1ccc(OC)c(NC(=O)NC(=O)c2cc(F)c(F)cc2Cl)c1`, the Potency entry in assay [1] and in assay [2] was “inactive” throughout.
Regarding `Cc1cc(O)cc(Oc2cc(C)c(C(=O)O)c(O)c2)c1`, the Potency in assay [1] was 14.1 µM (active); in assay [2], 17.8 µM (active).
As to `C=C[C@H]1[C@H](O[C@@H]2O[C@H](CO[C@@H]3OC[C@](O)(CO)[C@H]3O)[C@@H](O)[C@H](O)[C@H]2O)OC=C2C(=O)OCC[C@H]21`, the Potency entry in assay [1] and in assay [2] was “inactive” throughout.
As to `CNC(=O)c1ccc2cc([C@@]3(O)CCn4cncc43)ccc2c1`, the Potency entry in assay [1] and in assay [2] was “inactive” each time.
Regarding `CCCC1=CC2=C(CO1)C(=O)C(C)(OC(=O)c1c(C)cc(OC)cc1O)C(O)C2` (stereo not drawn), the Potency entry in assay [1] and in assay [2] was “inactive” each time.
Consider `O=C1Nc2ccc(O)cc2O[C@H]1O[C@@H]1O[C@H](CO)[C@@H](O)[C@H](O)[C@H]1O`, for which the Potency result in assay [1] and in assay [2] was “inactive” in each case.
For the molecule `CC(=O)NCCCCn1c2c(c3ccccc31)C(=O)NCC2`, the Potency entry in assay [1] and in assay [2] was “inactive” throughout.
Turning to `COC(=O)C1=C[C@@H](O)[C@@H](O)[C@H](O[C@@H]2O[C@H](COC(=O)/C=C/c3ccccc3)[C@@H](O)[C@H](O)[C@H]2O)C1`, the Potency entry in assay [1] and in assay [2] was “inactive” in each case.
As for `CC1(C)CCCC2(C)C(CO)C3CCC2C31` (stereo not drawn), the Potency result in assay [1] and in assay [2] was “inactive” throughout.
Consider `CC1(C)CCC[C@@]2(C)[C@H]1[C@H](O)C=C1COC(=O)[C@@]12O`, for which the Potency result in assay [1] and in assay [2] was “inactive” throughout.
In the case of `CCC(CC)n1ccc2c(C(=O)NCc3c(C)cc(C)[nH]c3=O)cc(C#N)cc21`, the Potency result in assay [1] and in assay [2] was “inactive” in each case.
With `COc1cc(/C=C/C(=O)O[C@H]2[C@H](OC(=O)/C=C/c3cc(OC)c(O)c(OC)c3)O[C@H](CO[C@@H]3O[C@H](CO)[C@@H](O)[C@H](O)[C@H]3O)[C@@H](O)[C@@H]2O)ccc1O`, the Potency entry in assay [1] and in assay [2] was “inactive” in each case.
In the case of `CCC(C)C(=O)O[C@@H]1[C@@H](O)[C@@H](O[C@H]2O[C@H](CO)[C@@H](O)[C@H](O)[C@H]2O)O[C@H](CO)[C@H]1O` (stereo partly drawn), the Potency entry in assay [1] and in assay [2] was “inactive” throughout.
As for `CC1(C)CC2C3=CCC4C5(C)CCC(OC6OC(CO)C(O)C(OC7OC(CO)C(O)C(OC8OC(CO)C(O)C(OC9OC(COC%10OC(CO)C(O)C(O)C%10O)C(O)C(O)C9O)C8O)C7O)C6O)C(C)(C)C5CCC4(C)C3(C)CCC2(C(=O)O)CC1O` (stereo not drawn), the Potency in assay [3] is 7.42 µM (active).
Regarding `CC(C)(O)/C=C1/C(=O)C(C)(C)C(=O)C(C)(C)C1(O)O[C@@H]1O[C@H](COC(=O)c2cc(O)c(O)c(O)c2)[C@@H](O)[C@H](O)[C@H]1O` (stereo partly drawn), the Potency entry in assay [4] is “inactive”.
With `C/C=C/C=C/C(CC(=O)O)Nc1ccc(C=O)cc1` (stereo not drawn), the molecule was classed as inactive in assay [5].
As to `CC1=C2C(=O)O[C@@H](c3ccoc3)[C@]2(C)CCC1`, the call in assay [5] was inactive.
Regarding `Cc1c2oc3c(C)ccc(C(=O)N[C@@H]4C(=O)NC(C(C)C)C(=O)N5CCC[C@H]5C(=O)N(C)CC(=O)N(C)C(C(C)C)C(=O)O[C@@H]4C)c3nc-2c(C(=O)N[C@@H]2C(=O)NC(C(C)C)C(=O)N3CCC[C@H]3C(=O)N(C)CC(=O)N(C)C(C(C)C)C(=O)O[C@@H]2C)c(N)c1=O` (stereo partly drawn) (I: T[ξV]P[Sar][ξNMeV] / II: T[ξV]P[Sar][ξNMeV]; ester I:1-I:C, II:1-II:C; linker I:N-II:N via Actinocin(9to1)), in assay [6], the result was inactive. The Potency in assay [4] was 0.208 µM (active).
